Results: PubChem BioAssay (NCATS)
Records with an inconclusive call do not appear. The source made the active and inactive calls. Calls follow the shape of the dose curve; as a rule, active = well fitted cell-killing curve with a large enough effect; inconclusive = small, poorly fitted or top-dose-only effect, or effect the other way; inactive = no such curve, though single readings can be large or run the other way.

Assay: Quantitative High-Throughput drug screen in 47 multiple myeloma cell lines against the NCATS MIPE library collection: KMS11_JCRBsus cell viability assay (AID 1919873); also: nearly all actives have a fitted effect of over 50% in size;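 as to viability (% of control): 100% = DMSO-only wells and 0% = media-only wells without cells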
Details: KMS11 myeloma viability, CellTiter-Glo ATP luminescence, 48 h; series mostly up to 45.8 µM; viability (% of control): at the top concentration
Summary of the method: (§1)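 qHTS format: cells plated (500/well), pin-dosed with MIPE 4.0 compounds, kept 48 h at 37 °C. Readout was CellTiter-Glo luminescence, median RLU.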
Potency is read from the fitted curve at half-maximal effect.

SMILES	Potency	viability (% of control)
CC(C)C[C@H](NC(=O)[C@H](Cc1ccccc1)NC(=O)c1cnccn1)B(O)O	0.0083 µM (active)	
Cc1cc(C2CCCCC2)n(O)c(=O)c1	5.26 µM (active)	
CC(=O)N1CCN(c2ccc(OC[C@H]3CO[C@](Cn4ccnc4)(c4ccc(Cl)cc4Cl)O3)cc2)CC1	18.7 µM (active)	
Oc1ccc(OCc2ccccc2)cc1		87.3% (inactive)
O=C1c2c(O)cc(O)cc2OC(c2ccc(O)c(O)c2)C1O (configuration not stated)		114% (inactive)
CC(=O)O[C@H]1C(=O)[C@@]2(C)C([C@H](OC(=O)c3ccccc3)[C@]3(O)C[C@H](OC(=O)[C@H](O)[C@@H](NC(=O)c4ccccc4)c4ccccc4)C(C)=C1C3(C)C)[C@]1(OC(C)=O)CO[C@@H]1C[C@@H]2O (some centres not stated)		11.7% (inactive)
CCCS(=O)c1ccc2nc(NC(=O)OC)[nH]c2c1 (configuration not stated)	18.7 µM (active)	
Cc1cccc(C)c1OCC(=O)N[C@@H](Cc1ccccc1)[C@@H](O)C[C@H](Cc1ccccc1)NC(=O)[C@H](C(C)C)N1CCCNC1=O	20.9 µM (active)	
CCCCCCCCOc1ccccc1C(=O)Nc1ccc(C(=O)OCC[N+](C)(CC)CC)cc1	18.7 µM (active)	
COc1cc(OC)c(C(=O)CCCN2CCCC2)c(OC)c1		95.2% (inactive)
COCCCN1CCC(NC(=O)c2cc(Cl)c(N)c3c2OCC3)CC1	23.5 µM (active)	
O=Nc1c(-c2c(O)[nH]c3cc(Br)ccc23)[nH]c2ccccc12	3.72 µM (active)	
C[C@@H](c1ncncc1F)[C@](O)(Cn1cncn1)c1ccc(F)cc1F		91.1% (inactive)
COc1cc2c(N3CCN(C(=O)Nc4ccc(OC(C)C)cc4)CC3)ncnc2cc1OCCCN1CCCCC1	26.4 µM (active)	
CN(c1nccc(=O)[nH]1)C1CCN(c2nc3ccccc3n2Cc2ccc(F)cc2)CC1		134% (inactive)
CN(C)C(=O)COC(=O)Cc1ccc(OC(=O)c2ccc(N=C(N)N)cc2)cc1		101% (inactive)

SMILES	Potency	viability (% of control)
O=C(NC(Cc1cc(=O)[nH]c2ccccc12)C(=O)O)c1ccc(Cl)cc1 (configuration not stated)		118% (inactive)
CCCCc1ccc2nc(NC(=O)OC)[nH]c2c1	0.0033 µM (active)	
Cc1nc(-c2ccc(OCC(C)C)c(C#N)c2)sc1C(=O)O		107% (inactive)
Nc1nc(OCc2ccccc2)c2[nH]cnc2n1		85.6% (inactive)
Clc1ccc(C(Cn2ccnc2)OCc2ccsc2Cl)c(Cl)c1 (configuration not stated)	13.2 µM (active)	
C[Se]CCC(N)C(=O)O (configuration not stated)		91.9% [at 92.2 µM] (inactive)
Cc1nc(Nc2ncc(C(=O)Nc3c(C)cccc3Cl)s2)cc(N2CCN(CCO)CC2)n1	14.8 µM (active)	
CC(C)(S)[C@@H](N)C(=O)O		124% (inactive)
CN(C)C(=O)[C@H](O)[C@H](Cc1ccccc1)NC(=O)c1cc2cc(Cl)ccc2[nH]1	16.6 µM (active)	
CCOC(=O)c1c(C)n(C)c2ccc(O)cc12		101% (inactive)
O=C1c2ccccc2-c2n[nH]c3cccc1c23		84.9% (inactive)
COC1=C(OC)C(=O)C(CCCCCCCCCCO)=C(C)C1=O	14.8 µM (active)	
CCCc1cc(=O)[nH]c(=S)[nH]1		117% (inactive)
O=c1oc2cc(O)ccc2s1		101% (inactive)
CCC(C)(Oc1ccc(C2(c3ccc(OC(C)(CC)C(=O)O)cc3)CCCCC2)cc1)C(=O)O (configuration not stated)		103% (inactive)

Assay: Quantitative High-Throughput drug screen in 47 multiple myeloma cell lines against the NCATS MIPE library collection: KMS28BM_JCRB cell viability assay (AID 1919874); also: nearly all actives have a fitted effect of over 35% in size
Details: CellTiter-Glo ATP, 48 h; series mostly up to 45.8 µM; viability, % of control: at the top concentration
Summary of the method: as §1

SMILES	Potency	viability, % of control
CC(C)C[C@H](NC(=O)[C@H](Cc1ccccc1)NC(=O)c1cnccn1)B(O)O	0.0132 µM (active)	
Oc1ccc(OCc2ccccc2)cc1		113% (inactive)
O=C(NC(Cc1cc(=O)[nH]c2ccccc12)C(=O)O)c1ccc(Cl)cc1 (configuration not stated)		116% (inactive)
Cc1nc(-c2ccc(OCC(C)C)c(C#N)c2)sc1C(=O)O		110% (inactive)
Nc1nc(OCc2ccccc2)c2[nH]cnc2n1		112% (inactive)
O=c1oc2cc(O)ccc2s1		121% (inactive)
